In PubChem BioAssay (NCATS):
A number with no mark means an inactive call. No rule for the calls is given here.

Tested on: HIV-1 nucleocapsid protein NCp7 (binding to TG oligonucleotide)
Assay: HIV Nucleocapsid (AID 346);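 also: potency is for inhibitors that block NC binding and lower polarization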
Settings: HIV-1 NC / fluorescein-TGTGTGTG probe, fluorescence polarization
Summary of the method: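 Fluorescence polarization binding of 100 nM HIV-1 NC to 10 nM fluorescein-labelled TG4xF oligonucleotide. Buffer was Hepes pH 7.5 with 250mM NaCl, 1uM ZnCl2, TCEP and 2-mercaptoethanol. Compounds were incubated 1 hr at room temperature before the read.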
Potency is read from the fitted curve at half-maximal effect.

| SMILES | Potency [µM] |
| --- | --- |
| N#Cc1ccc(CN2CCC3(CC2)CCN(C(=O)c2cc(C(F)(F)F)cc(C(F)(F)F)c2)CC3)cc1 | > 20 |
| Cn1c(=O)c(-c2ccc(F)cc2)nc2cncnc21 | > 20 |
| COc1ccc(C(=O)N2CCC3(CCCN(Cc4ccccc4OC)C3)CC2)cc1 | > 20 |
| CN(C)c1ncc2nc(-c3ccc(F)cc3)c(=O)n(C[C@H]3CCCO3)c2n1 | > 20 |
| CN(Cc1ccco1)c1nc(-c2ccccc2C(F)(F)F)nc2ccccc12 | > 20 |
| Cc1cnc(CNc2ccnc(-c3cccc(C#N)c3)n2)cn1 | > 20 |
| Cc1noc(C)c1-c1nc(N2CCN(C)CC2)c2ccccc2n1 | > 20 |
| O=C(c1ccncc1)N1CCC2(CCCN(c3ccccc3)C2)CC1 | > 20 |
| CC(C)NC(=O)N1CC[C@@]2(CCCN(C(=O)c3cnccn3)C2)C1 | > 20 |
| O=c1c(-c2ccccc2)nc2cnc(Nc3ccccc3)nc2n1Cc1cccs1 | > 20 |
| O=C(c1cc(C(F)(F)F)cc(C(F)(F)F)c1)N1CCC2(CC1)CN(c1ccccc1)C2 | > 20 |
| COc1ccc(C(=O)N2CCC3(CCN(CC(C)C)CC3)CC2)cc1 | > 20 |
| COc1ncc2nc(-c3ccc(F)cc3)c(=O)n(-c3ccccc3)c2n1 | > 20 |
| COc1ccc(NC(=O)N2CCCC3(CCN(S(=O)(=O)c4ccccc4)CC3)C2)cc1 | > 20 |
| CN(C)c1nc(-c2ccoc2)nc2ccccc12 | > 20 |
| COc1ccc(-n2c(=O)c(C)nc3cncnc32)cc1 | > 20 |
| COc1ccc2[nH]cc(CCNc3ncnc4ccc(-c5ccccc5CN(C)C)cc34)c2c1 | > 20 |
| CN(C)c1ncc2ncc(=O)n(C)c2n1 | > 20 |
| CC(=O)N1CCC2(CCN(Cc3ccccc3)CC2)CC1 | > 20 |
| CN1CCN(c2nc(-c3cccc(NS(C)(=O)=O)c3)nc3ccccc23)CC1 | > 20 |

| SMILES | Potency [µM] |
| --- | --- |
| COc1ccccc1CNc1nc(-c2ccc(C(=O)N(C)C)cc2)nc2ccccc12 | > 20 |
| O=c1c(-c2ccc(Cl)cc2)nc2cnc(N3CCNCC3)nc2n1Cc1cccs1 | > 20 |
| COc1ccc(CNc2ncncc2-c2cccc(C#N)c2)c(OC)c1 | > 20 |
| c1ccc(-c2cccc(N3CCCC4(CCNCC4)C3)c2)cc1 | > 20 |
| COCCn1c(=O)c(-c2ccccc2)nc2cnc(N3CCOCC3)nc21 | > 20 |
| COc1ccc2[nH]cc(CCNc3nc(-c4ccc(N(C)C)cc4)nc4ccccc34)c2c1 | > 20 |
| O=C(c1cc(C(F)(F)F)cc(C(F)(F)F)c1)N1CCC2(CC1)CCN(c1ncccn1)CC2 | > 20 |
| CCNc1ncc2nc(-c3ccc(OC)cc3)c(=O)n(Cc3cccs3)c2n1 | > 20 |
| Cc1cnc(CNc2nc(-c3ccoc3)nc3ccccc23)cn1 | > 20 |
| COCC(=O)N1CCC2(CC1)CCN(c1ccc(-c3ccccc3)cc1)CC2 | > 20 |
| COCCn1c(=O)c(-c2cn(C)c3ccccc23)nc2cnc(Oc3cccc(Cl)c3)nc21 | > 20 |
| N#Cc1ccccc1-c1ccc2ncnc(NC3CC3)c2c1 | > 20 |
| CN1CCN(c2ncc3nc(-c4cccs4)c(=O)n(-c4ccccc4)c3n2)CC1 | 16.7 |
| COCC(=O)N1CCC2(CC1)CN(Cc1nccs1)C2 | > 20 |
| CCNc1ncc2nc(CCc3ccccc3)c(=O)n(-c3ccccc3)c2n1 | > 4 |
| CN(C)Cc1ccccc1-c1cc(-n2ccnc2)ncn1 | > 20 |
| COc1cccc(Cn2c(=O)c(-c3cccc(F)c3)nc3cncnc32)c1 | > 20 |
| COCC(=O)N1CCC2(CCCN(Cc3cc(C(F)(F)F)cc(C(F)(F)F)c3)C2)CC1 | > 20 |
| COc1ccc(-n2c(=O)c(-c3ccc(F)c(F)c3)nc3cncnc32)cc1 | > 4 |
| Cn1cccc1C(=O)N1CCC2(CC1)CCN(c1ccc(-c3ccccc3)cc1)CC2 | > 20 |
